Results filed as inconclusive are left out. Active and inactive are the calls of the source. The call rests on the fitted dose curve; in most records, active means well fitted inhibition curve with a large enough effect; inconclusive means small, poorly fitted or top-dose-only effect; inactive means flat fitted curve, though single readings scatter. Peptide text beside a SMILES is read from it.
Columns and labels:
Experiment in all cases: qHTS profiling for inhibitors of Plasmodium falciparum proliferation (AID 504749); further: nearly all actives have a fitted effect of over 60% in size
Conditions in all cases: P. falciparum in erythrocytes, SYBR Green DNA, 72 h; series mostly up to 28.7 µM
PC26 = system: PC26
Method in brief: (§1)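 P. falciparum-infected erythrocytes (0.3% parasitemia, 2.5% hematocrit) incubated with compound 72 h at 37 C, 5% CO2. Parasite DNA detected by SYBR Green after lysis, overnight at room temperature; normalised to 0.29 uM artemisinin and DMSO.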

PC49 = system: PC49
Method in brief: as §1

SC27B = system: SC27B
Method in brief: as §1

TAB109 = system: TAB109
Method in brief: as §1

TAB113 = system: TAB113
Method in brief: as §1

TAB165 = system: TAB165
Method in brief: as §1

W2 = system: W2
Method in brief: as §1

Measured: Potency
Potency means the concentration at half of the fitted maximal effect.

CC[N+](C)(C)Cc1ccccc1Br
inactive: all assays above

COC(=O)CCC(=O)CN
inactive: all assays above

CC(=O)N[C@@H](CC(=O)O)C(=O)N[C@@H](CCC(=O)O)C(=O)O (Ac-Asp-Glu-OH)
inactive: all assays above

Cc1ccccc1OCC(O)CNCCOc1ccc(C(N)=O)cc1 (configuration not stated)
inactive: all assays above

CC1=CCC(C(C)(C)O)CC1 (configuration not stated)
inactive: all assays above

CO[C@H](C(=O)[C@@H](O)[C@@H](C)O)C1Cc2cc3cc(O[C@H]4C[C@@H](O[C@H]5C[C@@H](O)[C@H](O)[C@@H](C)O5)[C@@H](O)[C@@H](C)O4)c(C)c(O)c3c(O)c2C(=O)[C@H]1O[C@H]1C[C@@H](O[C@H]2C[C@@H](O[C@H]3C[C@](C)(O)[C@H](O)[C@@H](C)O3)[C@H](O)[C@@H](C)O2)[C@H](O)[C@@H](C)O1 (some centres not stated)
active: PC26 3.01 µM | PC49 708 nM | SC27B 0.126 µM | TAB109 141 nM | TAB113 0.0891 µM | TAB165 0.126 µM | W2 0.169 µM

IC(I)I
inactive: all assays above

CCNC(=O)[C@@H]1CCCN1C(=O)[C@H](CCCN=C(N)N)NC(=O)[C@H](CC(C)C)NC(=O)[C@@H](Cc1c[nH]c2ccccc12)NC(=O)[C@H](Cc1ccc(O)cc1)NC(=O)[C@H](CO)NC(=O)[C@H](Cc1c[nH]c2ccccc12)NC(=O)[C@H](Cc1cnc[nH]1)NC(=O)[C@@H]1CCC(=O)N1
active: PC26 3.38 µM | PC49 2820 nM | SC27B 6.31 µM | TAB109 4470 nM | TAB113 8.91 µM | TAB165 3.16 µM | W2 0.849 µM

O=C(O)CCC(=O)C(=O)O
not listed: TAB165
inactive: all other assays above

NC1C2CN(c3nc4c(cc3F)c(=O)c(C(=O)O)cn4-c3ccc(F)cc3F)CC12 (configuration not stated)
inactive: PC26
active: W2 6.75 µM

CC1=C(/C=C/C(C)=C/C=C/C(C)=C/CO)C(C)(C)CCC1
active: TAB113 11.2 µM | W2 7.57 µM

O=C1CSC2(CCN(CCCN3c4ccccc4Sc4ccc(Cl)cc43)CC2)N1
active: W2 4.78 µM

CCN(CC)Cc1cc(Nc2ccnc3cc(Cl)ccc23)ccc1O
active: PC26 0.161 µM | PC49 100 nM | SC27B 0.0708 µM | TAB109 50.1 nM | TAB113 0.0794 µM | TAB165 0.0447 µM | W2 0.051 µM

O=C(Nc1cccc(C(F)(F)F)c1)c1cc(Br)cc(Br)c1O
active: SC27B 8.91 µM | TAB113 12.6 µM | TAB165 14.1 µM | W2 6.75 µM

C[C@]12O[C@H](C[C@]1(O)CO)n1c3ccccc3c3c4c(c5c6ccccc6n2c5c31)CNC4=O
active: PC26 0.239 µM | PC49 891 nM | SC27B 0.316 µM | TAB109 355 nM | TAB113 0.316 µM | TAB165 0.251 µM | W2 0.239 µM

Cc1ccccc1
inactive: all assays above

CN=C(NC#N)Nc1ccc(C2=NNC(=O)C[C@@H]2C)cc1
not listed: PC26 | W2
inactive: all other assays above

O=C(O)c1cc(=O)c2c3nc4ccccc4oc-3cc(=O)c2[nH]1
inactive: PC49 | TAB113

CC(Cc1ccc(O)c(O)c1)C(C)Cc1ccc(O)c(O)c1 (configuration not stated)
inactive: PC49 | SC27B | TAB113
active: W2 15.1 µM

CCOC(=O)C1=CC2(CC)CCCN3CCc4c(n1c1ccccc41)C32 (configuration not stated)
active: SC27B 10 µM | TAB109 7940 nM | TAB113 11.2 µM | TAB165 7.94 µM

CCCCCCC(O)C/C=C/CCCCCCCC(=O)O (configuration not stated)
not listed: TAB109
inactive: all other assays above

CCOC(=O)C1=C(C)NC(C)=C(C(=O)OCC)C1c1ccccc1C=CC(=O)OC(C)(C)C
active: PC26 10.7 µM | SC27B 11.2 µM | TAB165 11.2 µM | W2 6.75 µM

COC(=O)C1=C(C#N)NC(C)=C(C(=O)OC(C)C)C1c1cccc([N+](=O)[O-])c1 (configuration not stated)
active: PC26 13.5 µM | PC49 12600 nM | SC27B 8.91 µM | TAB109 8910 nM | TAB165 10 µM

— PubChem BioAssay (NCATS)
